# Hits are enriched below; roughly 14% of the tested compounds scored in any of these assays.
# Giardia FBPA inh = qHTS Assay for Inhibitors of Fructose-1,6-bisphosphate Aldolase from Giardia Lamblia | A8B2U2 | Potency, µM (doses to about 59.6 µM), for inactives: at the highest dose activity, negative = inhibition, hits mostly inhibitors | hit rate 0.71% among 290,000 | AID 2451, 2010 | purified Giardia FBPA; note: potency is the fitted concentration of half-maximal effect; nearly all actives have a fitted effect of over 55% in size
# Target sequence (A8B2U2 whole entry, looked up): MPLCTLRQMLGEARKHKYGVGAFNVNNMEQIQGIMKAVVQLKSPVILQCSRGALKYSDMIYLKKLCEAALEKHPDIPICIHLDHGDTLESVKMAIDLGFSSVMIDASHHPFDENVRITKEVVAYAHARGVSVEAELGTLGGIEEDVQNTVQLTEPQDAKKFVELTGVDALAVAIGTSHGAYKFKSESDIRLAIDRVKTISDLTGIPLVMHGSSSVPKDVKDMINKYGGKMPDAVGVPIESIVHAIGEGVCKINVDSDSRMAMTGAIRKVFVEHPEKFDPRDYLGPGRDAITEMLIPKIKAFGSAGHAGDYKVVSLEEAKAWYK
#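 40 nM FBPA preincubated 10 min at RT with compound (up to 57.5 uM final), then substrate plus GAPDH/TPI/NAD/arsenate coupling and diaphorase/resazurin added. Fluorescence read after 20 min at RT, 525/598 nm.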
# HCMV antiviral = qHTS Assay for inhibitors of the human cytomegalovirus (HCMV) | HFF cells, HCMV-luciferase reporter, 72 h; active compounds read low | activity change, negative = inhibition, % at 57.5 µM | hit rate 4.5% among 410,000; in the data active = activity change below about -60%; inconclusive = no clear call, values can overlap the other calls; inactive = above about -39%
#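 Two-dose cell screen: HFF monolayers treated with compounds and infected with luciferase-expressing HCMV at 1 PFU/cell, 72 h at 37C, then lysed for luciferase measurement.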
# Pf growth 96h = Primary qHTS for delayed death inhibitors of the malarial parasite plastid, 96 hour incubation | P. falciparum luciferase reporter growth, 96 h | Potency, µM (doses to about 28.7 µM), inactives show top-dose activity change, negative = inhibition, most hits filed as inhibitors | hit rate 6.9% among 320,000; note: potency is the fitted concentration of half-maximal effect
#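 Readout is luminescence from an integrated firefly luciferase in P. falciparum. Red cells, 2% hematocrit and 0.05% parasitemia final, were cultured with compound through two parasite generations (96 hours) at 37 C, 5% CO2.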
# Sm TGR inh = qHTS Assay for the Inhibitors of Schistosoma Mansoni Peroxiredoxins; hit rate 3% among 360,000; purified TGR, DTNB reduction, TNB absorbance 405 nm; Schistosoma mansoni thioredoxin glutathione reductase (TGR), Q962Y6; AID 485364, 2010; Potency, µM (highest dose often 114 µM), inactives show top-dose activity change, negative = inhibition, usual class: inhibitors; note: potency is the fitted concentration of half-maximal effect; nearly all actives have a fitted effect of over 60% in size
#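 First, TGR (20 nM dispensed) and NADPH were mixed with compound. Second, a 15 min room-temperature incubation followed. Third, further NADPH and then DTNB were added to start the reaction. Finally, TNB absorbance was monitored kinetically.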
# Pf growth 48h = Primary qHTS for delayed death inhibitors of the malarial parasite plastid, 48 hour incubation | P. falciparum luciferase growth in erythrocytes, 48 h | Potency, µM (series often up to 28.7 µM), inactives show at the highest dose activity change, negative = inhibition, most hits filed as inhibitors | hit rate 5.9% among 310,000 | AID 504832, 2011; note: potency is the fitted concentration of half-maximal effect
#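 Parasite viability was followed by luminescence of a genomically integrated firefly luciferase. Cultures held 0.1% parasitemia at 2% hematocrit (final), incubated under 5% CO2 at 37 C.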
# An asterisk follows results filed as active; ? = inconclusive; nt = no result shown; [ ] = another dose, or the depositor's remark. Unless noted, calls come from the whole dose curve; as a rule, active = well fitted curve in the direction sought with a large enough effect; inconclusive = small, poorly fitted or top-dose-only effect, or another doubt; inactive = no such curve, though single readings can be large; an effect the other way counts as inactive or inconclusive. % is set by controls: 0 for no effect and ±100 for the full control effect.
SMILES,Giardia FBPA inh,HCMV antiviral,Pf growth 96h,Sm TGR inh,Pf growth 48h
CCc1nc2ccc(C(=O)NCCc3ccco3)cc2nc1CC,-2%,nt,?,-27%,86%
Cc1ccc(COC[C@H](CC(C)C)N2CCN(C(=O)c3cccc(C(F)(F)F)c3)CCC2=O)cc1,nt,-6,nt,nt,nt
O=C(/C=C/c1cccnc1)c1ccc(O)cc1,0%,-88*,-9%,45µM*,?
Cc1nc2ccccc2cc1OCc1ccc(Cl)cc1,9%,-75*,14%,7%,3%
O=C(NCc1cccc(C(F)(F)F)c1)c1ccc2c(c1)OCCO2,-4%,?,0%,-3%,-3%
COC(=O)C1=C(C)N(CC2CC2)C(=NCc2cccc(C(F)(F)F)c2)N[C@H]1c1ccccc1,6%,nt,32%,5%,9%
CCOc1ccc(NC(=O)Cn2c(=O)cc(C)c3c(C)nn(-c4cccc(Cl)c4C)c32)cc1,nt,10,nt,2%,nt
CCOC(=O)c1c(S(=O)(=O)NCC(=O)Nc2ccccc2)c(C)n(C)c1C,nt,9,52%,8%,5%
CCOC(=O)c1cc(-c2ccccc2)sc1NC(=O)c1cc(OC)c(OC)c(OC)c1,1%,9,?,-9%,20%
Cc1cccnc1N(C(=O)Nc1cccc(Cl)c1)C1=NCC(C)(C)S1,1%,-62*,?,-7%,?
O=C(/C=C/c1cn(CC(O)CN2CCCCCC2)c2ccccc12)c1ccccc1 (centres undefined),nt,-39,nt,?,nt
Cc1cc2c(c(=O)n1CCCn1ccnc1)C(c1ccco1)C(C#N)=C(N)O2 (centres undefined),4%,-1,6%,2%,-11%
COc1ccc(C2CC(c3ccc(Cl)cc3)Nc3nc(NC(=O)c4ccco4)nn32)cc1 (centres undefined),23%,31,13%,-10%,9.3µM*
Cc1cccc(C)c1OCc1cc(C(=O)NCc2ccc(Cl)s2)no1,-2%,0,10µM*,-1%,15%
COc1ccc(CCC(=O)NCCc2ccc(OC)c(OC)c2)cc1,-3%,15,?,0%,10%
NC(=O)N[C@@H](Cc1c[nH]c2ccccc12)C(=O)OCC(=O)N1CCCCC1,3%,-31,68%,-3%,12µM*
COc1cccc(CNC(=O)C(c2ccc(Cl)cc2)C(C)C)c1 (centres undefined),0%,-10,6.6µM*,-3%,9.3µM*
COc1ccc(/C=N/n2cc(-c3ccccc3)nc2N)cc1,2%,nt,10µM*,-18%,?
Cc1nonc1CN(C)C(=O)CC1C(=O)NCCN1Cc1c(F)cccc1Cl (centres undefined),3%,-10,0%,5%,17%
COc1ccc(NC(=O)c2ccco2)cc1NC(=O)c1c(OC)cccc1OC,4%,nt,2.3µM*,3%,-6%
COc1cc(/C=C(\C#N)C(=O)NC(C)C)ccc1OCc1ccc(C(=O)O)cc1,4%,-14,-23%,5%,-1%
CC[C@]12C(=O)N(C)C[C@H]([C@@H]3C(=O)N(C)C(=O)[C@@H]31)N2C(=O)c1ccc(C(C)(C)C)cc1,nt,-1,nt,nt,nt
Cc1cc(Cl)c2oc(C(=O)N(C)Cc3nccn3C)c(C)c2c1,-4%,2,0%,7%,?
CCCc1noc2c1/C(=N\O)CC(c1ccccc1)C2 (centres undefined),3%,-13,?,0%,9.3µM*
CCCCCCOC(=O)c1ccccc1NC(=O)/C=C/C(=O)O,9%,22,-20%,45µM*,-7%
SMILES,Giardia FBPA inh,HCMV antiviral,Pf growth 96h,Sm TGR inh,Pf growth 48h
CC(C)c1ccc(NC(=O)N[C@H]2CC[C@@]34CCCN3C(=O)CCC[C@H]4C2Cc2ccccc2)cc1 (some centres undefined),nt,9,nt,nt,nt
COC(=O)Cc1[nH]n(-c2nc3ccccc3s2)c(=O)c1C(C)=Nc1ccc(C)cc1,-9%,-78*,7%,-8%[57.1 µM],-32%
COCCNCc1cc(C)n(-c2cc(S(=O)(=O)N3CCOCC3)ccc2N2CCCC2)c1C,nt,-15,nt,nt,nt
N#Cc1nc(COc2ccccc2Cl)oc1NCc1ccco1,-1%,-13,?,22µM*,-23%
Cc1ccc(C(=O)N2CCN3C(=O)c4ccccc4C23c2ccc(Cl)cc2)cc1 (centres undefined),-1%,-71*,6.6µM*,-18%,nt
O=C1C(=O)N(CCN2CCOCC2)C(c2ccccn2)/C1=C(/O)c1ccc(F)cc1 (centres undefined),?,-21,?,28µM*,?
CC(C)(C)NC(=O)C(c1ccc(O)cc1)N(C(=O)CCC(=O)Nc1nccs1)c1ccc(F)cc1 (centres undefined),1%,-13,10µM*,9%,?
O=C(Nc1ccccc1)c1nnsc1S(=O)c1ccc(Cl)cc1 (centres undefined),-19%,-104*,15%,0.1µM*,63%
COc1cc(S(=O)(=O)Nc2ccc(C)cc2)ccc1NC(=O)c1ccncc1,0%,-19,13%,-15%,-14%
COc1cccc(NC(=O)CN(C)C(=O)CCCc2c[nH]c3ccccc23)c1,nt,?,-26%,?,?
NNc1nc(Nc2ccc([N+](=O)[O-])cc2)nc(N2CCCCCC2)n1,29%,13,69%,-19%,4.1µM*
O=C(CNc1cccc(S(=O)(=O)N2CCCC2)c1)Nc1ccc(F)cc1F,nt,-19,9.3µM*,-6%,8.3µM*
N#C/C(=C\c1ccc(OCC(N)=O)cc1)S(=O)(=O)c1ccccc1,-4%,11,23%,12%,10%
CCOC(=O)CSc1nc2c(sc(=S)n2Cc2ccco2)c(=O)n1-c1ccccc1,-6%,-11,?,0%,?
C[N+](C)(C)CCOP(=O)([O-])OP(=O)(O)OCC1OC(n2ccc(N)nc2=O)C(O)C1O (centres undefined),0%,nt,nt,nt,nt
CCc1nc(N2CCN(C(=O)c3ccco3)CC2)c(C#N)c2c1COC(C)(C)C2,-1%,-1,?,0%,10µM*
COc1ccc(C(=O)Nc2ccc(C)c(S(=O)(=O)N3CCCCCC3)c2)cc1,-9%,-65*,0%,9%,?
Cn1cnc([N+](=O)[O-])c1S(=O)(=O)Oc1ccccc1,nt,43,nt,nt,nt
c1ccc(CN2CCN(c3nc(-c4ccccn4)nc4ccccc34)CC2)cc1,2%,-99*,-99%,-15%,1.7µM*
Cc1ccn2c(Nc3c(C)cccc3C)c(-c3ccc(Cl)s3)nc2c1,nt,-12,nt,-1%,nt
CC(C)c1ccc(C(=O)NC(=S)NCc2cccnc2)cc1,0%,-74*,-29%,?,10%
O=C1Nc2c(c(=O)[nH]c(=O)n2Cc2ccccc2)C1(NS(=O)(=O)c1ccccc1)C(F)(F)F (centres undefined),5%,-24,15µM*,4%,76%
Cc1ccc(-c2nnc3c(C(F)(F)F)nc4ccccc4n23)cc1,4%,-24,?,-3%,?
Cc1cc(Br)ccc1OCC(=O)NNC(=O)c1cnccn1,5%,11,12µM*,-3%,?
COc1ccc(C(=O)N(C)Cc2ccc(C)o2)cc1OC1CCN(C(C)=O)CC1,-3%,14,0%,25µM*,1%

# High-throughput results from PubChem BioAssay.
